{"source": "PubChem BioAssay (NCI)", "note": "This is part of a sample that, as a whole, favours compounds with a hit. Of some 83,000 tested, about 20% had one in any assay.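 The endpoint reported here, percent growth, reads 100 for growth as untreated, 0 for no net growth and -100 for all cells dead.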 Values without a mark were called inactive. Rule for the calls: active = growth percent below 10; inactive = the rest.", "data": [{"test_system": "KM12 colon", "assay": "NCI-60 one-dose screen, 48 h (100 = growth as untreated, 0 = no growth, -100 = all killed)", "conditions": "10 µM unless noted", "units": {"growth": "%"}, "values": [{"smiles": "O=C(CCn1c[n+](CC(=O)c2ccc(-c3ccccc3)cc2)c2ccccc21)Nc1cccc2cccnc12", "growth": 14.5}, {"smiles": "O=S(=O)(NCCNc1nccc(-n2cnc3ccccc32)n1)c1ccc(Cl)cc1", "growth": 97.1}, {"smiles": "O=C1CCCc2nc(Nc3ccc(S(=O)(=O)Nc4ccc([N+](=O)[O-])cc4)cc3)ncc21", "growth": 98.3}]}]}
